Most compounds without a hit are left out; they make up all but 3.5% or so of the library.
TEAD-YAP inh – TEAD-YAP interaction inhibition | HEK-TIYL cells, TEAD-Gal4/YAP UAS-luciferase luminescence | inhibition, % at 9.12 µM | hit rate 1.4% among 640,000; in the data active = inhibition above about 32%
FBW7 activator – activators of human E3 ligase FBW7 | normalized activity (activation), % at 26.1 µM | hit rate 0.13% among 650,000 | AID 1259310 | AlphaScreen FBW7–phospho-cyclin E peptide binding, activator screen | Q969H0; in the data active = normalized activity above about 1.9%;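 note: purified mutant Fbw7 with reduced substrate affinity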
MITF primary – blocks human microphthalmia-associated transcription factor; inhibition, % at 2.6 µM; AlphaScreen MITF homodimerization, bead proximity signal; hit rate 0.91% among 650,000; in the data active = inhibition above about 50%
GPR151 ag – activators of human GPR151 | Q8TDV0 | PathHunter beta-arrestin GPR151 cells, luminescence | activation, % at 11.2 µM | hit rate 1% among 650,000; in the data active = activation above about 4.9%
Target sequence (Q8TDV0 whole entry, looked up): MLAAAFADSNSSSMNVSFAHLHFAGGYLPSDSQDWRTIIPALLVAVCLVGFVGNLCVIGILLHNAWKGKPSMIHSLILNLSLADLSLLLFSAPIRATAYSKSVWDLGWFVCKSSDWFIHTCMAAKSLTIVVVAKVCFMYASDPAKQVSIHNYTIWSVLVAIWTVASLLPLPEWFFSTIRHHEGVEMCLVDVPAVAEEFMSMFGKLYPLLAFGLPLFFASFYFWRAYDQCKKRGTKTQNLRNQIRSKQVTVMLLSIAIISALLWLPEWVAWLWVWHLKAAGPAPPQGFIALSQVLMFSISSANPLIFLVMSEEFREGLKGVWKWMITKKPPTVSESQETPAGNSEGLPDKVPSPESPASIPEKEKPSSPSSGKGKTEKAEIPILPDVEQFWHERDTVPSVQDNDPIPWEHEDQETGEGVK
GPR151 confirm – human GPR151 activation, confirmation screen. shares compounds with GPR151 ag. GPR151 PathHunter beta-arrestin cells, luminescence, 90 min; % of EA-reagent control over plate median. activation, % at 11.2 µM. 6,700 tested, under 10 active;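 active = mean percent activation across replicates above the confirmation screen cutoff of 4.91%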
GPR119 ag – activates human GPR119 in a GPR151 counter-screen; shares compounds with GPR151 ag; GPR119 PathHunter beta-arrestin cells, luminescence, 90 min; 0 = compound-well median, 100 = enzyme-acceptor control; activation, % at 11.2 µM; hit rate 0.3% among 6,700; AID 1508611;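 active = mean percent activation in the counterscreen above 29.09%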;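 note: counterscreen on off-target GPR119 to flag nonselective hits from the GPR151 activator screen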
Of the large screens only hits and unclear results are named; the others gave an inactive call (follow-up assays come after a bar, where shown); ! = not active in a repeat.

O=C(NCCc1ccccc1)C1CC(=O)N(c2ccc(Br)cc2)C1 (stereo not given)	GPR151 ag 5.5 | GPR151 confirm inactive | GPR119 ag inactive
Cc1ccc2cc3c(nc2c1C)OCCN(C(=O)c1ccco1)C3	GPR151 ag 5.7 | GPR151 confirm inactive | GPR119 ag inactive
Cn1c(=O)c2c(nc(Cl)n2CC(=O)NCc2ccccc2)n(C)c1=O	GPR151 ag 6.5 | GPR151 confirm inactive | GPR119 ag inactive
COc1ccc(N2CCN(C(=O)CSc3nc4[nH]ncc4c(=O)n3-c3ccc(Cl)cc3)CC2)cc1	none
CC(=O)N(C)c1ccc(NC(=O)COc2cc(C)cc(C)c2)cc1	GPR151 ag 4.9 | GPR151 confirm inactive | GPR119 ag inactive
Cc1ccc2nc(NC(=O)c3ccc([N+](=O)[O-])cc3)sc2c1	none
O=[N+]([O-])c1ccc(CSC2=NCCN2S(=O)(=O)c2ccccc2)cc1	GPR151 ag 5.1 | GPR151 confirm inactive | GPR119 ag inactive
CC1=C(C#N)C(=O)NC(=O)/C1=C\c1ccc(-c2cccc(C(=O)OC(C)C)c2)o1	GPR151 ag 5.0 | GPR151 confirm inactive | GPR119 ag inactive
C/C(=N\Nc1ccccc1Cl)c1ccccn1	none
CC1(C)CC(=O)C2=C(C1)OC1=C(C(=O)CC(C)(C)C1)C2c1cc(Cl)cc(Cl)c1OCc1ccc(Cl)cc1Cl	GPR151 ag 5.5 | GPR151 confirm inactive | GPR119 ag inactive
COc1ccc(Cl)cc1NC(=O)CN(c1cccc(Cl)c1)S(C)(=O)=O	GPR151 ag 6.8 | GPR151 confirm inactive | GPR119 ag inactive
O=C(O)CCCN1C(=O)/C(=C\c2ccccc2)SC1=S	none
Cc1cccc(-n2ncc3c(Nc4ccc(C(C)C)cc4)ncnc32)c1	none
CCOCCCNC1CCN(c2ccc(NC(=O)c3cccc(Cl)c3)cc2)CC1	GPR151 ag 17 | GPR151 confirm inactive | GPR119 ag inactive
CC1CN(c2cc(N3CCOCC3)c(F)cc2[N+](=O)[O-])CCN1C(=O)c1cccs1 (stereo not given)	GPR151 ag 7.6 | GPR151 confirm inactive | GPR119 ag inactive
CCN(CC)C(=O)C1CCCN(c2ccc([N+](=O)[O-])cc2[N+](=O)[O-])C1 (stereo not given)	none
COc1ccc2[nH]cc(CCNC(=O)c3ccc(Br)cc3)c2c1	GPR151 ag 9.4 | GPR151 confirm inactive | GPR119 ag inactive
CC(=O)NC(c1ccc(C(C)C)cc1)c1cc([N+](=O)[O-])c2cccnc2c1O (stereo not given)	none
Nc1nonc1-c1nc2ccccc2n1CC(=O)N/N=C\c1cccc(Br)c1	none
CCOC(=O)c1ccc(NC(=O)c2sc(NC(=O)c3ccc(Cl)cc3)c(C(=O)OCC)c2C)cc1	none
C=C1C(=O)OC2CC3(C)CCCC(C)C3=CC12 (stereo not given)	GPR151 ag 6.2! | GPR151 confirm inactive | GPR119 ag inactive
Cc1nc2c(C(=O)Nc3ccc4c(c3)CCC4)snc2c(=O)[nH]1	none
CCN1CCC(Oc2ccc(-c3ccc(COC)cc3)cc2)CC1	none
CS(=O)(=O)c1ccc2c(c1)NC(=O)CN2C(=O)c1ccccc1	none
CC(NS(=O)(=O)c1ccc(Cl)cc1)C(N)=O (stereo not given)	none
CC1Oc2ccc(C(F)(F)F)cc2N(Cc2ccccc2)C1=O (stereo not given)	none
O=C(N/N=C/c1ccc(Oc2ccc([N+](=O)[O-])cn2)cc1)c1cccc([N+](=O)[O-])c1	GPR151 ag 5.0 | GPR151 confirm inactive | GPR119 ag inactive
COC(=O)c1ccc(COC(=O)c2ccc(OCc3c(C)noc3C)c(OC)c2)cc1	none
O=C(O)c1cc(N2C(=O)C3C4C=CC(C4=C(c4ccccc4)c4ccccc4)C3C2=O)ccc1Cl (stereo not given)	GPR151 ag 5.1 | GPR151 confirm inactive | GPR119 ag inactive
COC(=O)/C(=C/c1ccc(OC)cc1)NC(=O)c1ccccc1OC	none
CCCOc1ccc(C(N)=O)cc1OC	GPR151 ag 5.6 | GPR151 confirm inactive | GPR119 ag inactive
Cc1oc(C)c(C(=O)O)c1CSc1ccccc1C(=O)O	none
Cc1cc2c(cc3c(=O)n(CC(=O)NCCCN4CCCC(C)C4)nc(C)n32)s1 (stereo not given)	GPR151 ag 7.7 | GPR151 confirm inactive | GPR119 ag inactive
COc1ccc(S(=O)(=O)N2CCN(C(=O)c3c(F)cccc3F)CC2)cc1	none
COc1ccc(C2CC(c3cccs3)=NN2C(N)=S)cc1OC (stereo not given)	none
CCNS(=O)(=O)c1ccc(CCC(=O)NC2CC2)cc1	GPR151 ag 6.7 | GPR151 confirm inactive | GPR119 ag inactive
O=S(=O)(Nc1ccc(-c2nc3ccccc3[nH]2)cc1)c1ccc(-n2cccn2)cc1	GPR151 ag 5.8 | GPR151 confirm inactive | GPR119 ag inactive
N#Cc1cc2c(nc1SCc1ccc([N+](=O)[O-])cc1)CCCCC2	GPR151 ag 6.1 | GPR151 confirm inactive | GPR119 ag inactive
Cc1cccc(CNCCC2CCC(=O)N2Cc2cc(F)ccc2C)c1 (stereo not given)	none
Fc1ccc(-c2[nH]ncc2CCN2CCOCC2)cc1	GPR151 ag 9.9 | GPR151 confirm inactive | GPR119 ag inactive
Cc1sc(NC(=O)C(F)(F)F)nc1-c1ccc(Cl)cc1	none
Cc1ccc(NC(=O)CSc2nnc3ncccn23)cc1Cl	none
COc1cccc(N2CC(C(=O)Oc3ccc4ccccc4c3)CC2=O)c1 (stereo not given)	GPR151 ag 7.3 | GPR151 confirm inactive | GPR119 ag inactive
COc1ccccc1CNC(=O)CCc1c(C)nc2c(c(C)nn2C(C)(C)C)c1C	none
Cc1n[nH]c(C)c1CCC(=O)O	GPR151 ag 4.9 | GPR151 confirm inactive | GPR119 ag inactive
CCOC(=O)c1[nH]c(C)c(CNc2cccc(F)c2)c1C	none
Cc1cc(C)cc(N2C(=O)CS(=O)(=O)C2c2cccc(Br)c2)c1 (stereo not given)	none
CC(=O)N/N=C/c1c(C)[nH]n(-c2ccccc2)c1=O	none
FC(F)(F)c1ccc(Nc2nc(NC3CC3)c3ncn(-c4ccccc4)c3n2)cc1	none
COc1ccc(Cl)cc1NC(=S)Nc1cccc(NC(C)=O)c1	none
O=C1c2ccccc2C(=O)c2c(O)ccc(O)c21	GPR151 ag 18 | GPR151 confirm inactive | GPR119 ag inactive
O=C(NCCOc1ccccc1)c1ccnc(-c2csc3ccccc23)c1	GPR151 ag 4.9 | GPR151 confirm inactive | GPR119 ag inactive
